The record followed here is the supplement of paper PMC6555819.

The subject of this assay is PPARg DBDmut IVT, anti-PPARg (DBD mutation: PPARg1 K132A/R137A, NR concentration 270 nM). Description: PBM binding z-score (relative to random genomic background probes); higher = stronger binding; sequences stand for … in GC…GCGATTGACAGCGTAGAATGAAGG
In outline:
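Binding buffer was PBS pH 7.4 with 2% milk, 0.02% Triton X-100, 1 mM DTT, 0.2 mg/mL BSA and 0.4 mg/ml salmon testes DNA. In it, ligand-free nuclear receptor dimers were incubated 1 h on custom Agilent 4×180K protein-binding microarrays carrying double-stranded probes. Antibodies against each partner (one per run) detected binding, and z-scores were calculated against random background probes after regression normalization of scanned fluorescence.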
In turn, CCTGCTAGGTCATGGTTAGCTAATCTACAGTATG had a PBM binding z-score of 0.491.

Regarding AATACAGGGTCACTAGGCCAGTGTAGGTACGAAT, the PBM binding z-score turned out to be 1.25.

For the sequence AGAACGAGGTCAATGAGTTGATAGCACGGGTGGC, the PBM binding z-score was determined as 0.861.

Consider TCTAGCAGGCCAGAGGGTCACTCTAGAGGTACGG, for which the PBM binding z-score is -0.98.

In the case of CCTATTAGTTGACTATAAGGGCAACCGAAGCTCG, the PBM binding z-score was found to be 0.398.

As for ATCTCTAGGTAAAGATAGTTCAGTGCATGCAAAT, the PBM binding z-score was 1.06.

With CCTCGGCGGACAACAGGAGGTCAGAGCTGCCAGA, the PBM binding z-score was -1.7.

Consider AGAATGAGGGTAAGATCAGGGAAACAGAATACAT, for which the PBM binding z-score is 0.818.

TCTATTTGTTGAAGGGCAACCGACGAGTCCGTTT showed a PBM binding z-score of 1.56.

Turning to CGTCCAAGGTCAATACTAGGTCAGTGAAAGCATT, the PBM binding z-score came to 0.663.

Sequence GCTACTGGGGCATCAGCAGGTTACCATAACTTAA showed a PBM binding z-score of 0.741.

CCTCCAAGGTCAGCAGGTCAGTGAAAGCGACGTG displayed a PBM binding z-score of -1.13.

Sequence CCGACTGGGGCAGAAAGGTTACCATTCCATCCGG gave a PBM binding z-score of -1.28.

The sequence CCTACTTGGTCAAGGTCACACACGCTATAGGTAC registered a PBM binding z-score of 1.02.

Sequence CCTGCTAGGTGAATGGTCAGCTAAAGCAGCTCGC yielded a PBM binding z-score of -1.37.

For the sequence TCTTGTAGATCAAAAGTTAAGAAAGCCGAAGCCT, the PBM binding z-score amounted to 0.787.

CCTTACGGGTCACGCCAGGTTATAGCATCGGAGT yielded a PBM binding z-score of 0.0773.

As to GCGACTGGGGCAAAGCAGGTTAACATAAGGTTGG, the PBM binding z-score is -0.874.

With GCGACTGCGGCAAAGCAGGTTACCATAAGGTTGG, the PBM binding z-score was -1.23.

Sequence TAGCCTAGGTCAGATCGGGCCAATATACGCTATA came in with a PBM binding z-score of -0.715.

Regarding AGAACGAGGGCACGTTGAGTTGATAGCAGAGTAG, the PBM binding z-score was -0.039.

Take ACAAGCAGGCCAAGTTTGGGTCACTCAAACAAAG: the PBM binding z-score is -0.239.
